The source of these data is the supplement of paper PMC6124720.

Where a name gives a salt, the structure may show the parent alone. A number with no mark means an inactive call.
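Note: biolog Phenotype Microarray plates PM21–25, OD595 followed daily over 11 days, growth curves converted to index, mean of two independent experiments.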

In the assay the test system is Pseudogymnoascus destructans 20631-21. The assay is described as follows: growth activity index (DuctApe, 0 = no growth, 9 = maximal growth) (index 0-9); higher = more fungal growth (less inhibition), active = 0 or less; extreme values may be limits of the assay. Conditions: concentration level (1-4, increasing; Biolog proprietary): 4; temperature: 13 °C; YPD.
Regarding `O.O=S(=O)([O-])[O-].O=S(=O)([O-])[O-].O=S(=O)([O-])[O-].[Al+3].[Al+3]` [Aluminum sulfate] (Biolog plate: PM24), the growth activity index is 7.

Consider `N=C(N)N` [Guanidine hydrochloride] (Biolog plate: PM21), for which the growth activity index was 0.25.

On to `N=C(N)c1ccc(OCCCCCOc2ccc(C(=N)N)cc2)cc1` [Pentamidine Isethionate] (Biolog plate: PM24), for which the growth activity index is 8.

As for `O=C(O)CN(CCN(CC(=O)O)CC(=O)O)CC(=O)O` (Biolog plate: PM21), the growth activity index was 5.

As to `CC(CN1c2ccccc2Sc2ccccc21)N(C)C` (stereo not drawn) [Promethazine] (Biolog plate: PM21), the growth activity index is 6.

Consider `O=P(O)(O)OP(=O)(O)O` [Sodium pyrophosphate] (Biolog plate: PM24), for which the growth activity index is 4.

On to `Clc1ccc(COC(Cn2ccnc2)c2ccc(Cl)cc2Cl)c(Cl)c1` (stereo not drawn) [Miconazole Nitrate] (Biolog plate: PM24), for which the growth activity index is 0 (active).

Consider `O=c1[nH]c(=O)n([C@H]2C[C@H](O)[C@@H](CO)O2)cc1F` [Fluorodeoxyuridine] (Biolog plate: PM25), for which the growth activity index was 3.

Turning to `CCCCCCCCCCCC[N+](C)(C)CCOc1ccccc1` [Domiphen bromide] (Biolog plate: PM21), the growth activity index is 0 (active).

For `CN[C@@H]1[C@@H](O[C@H]2O[C@H](CO)[C@@H](N)[C@H](O)[C@H]2O)OC2C[C@@H](N)[C@@H](O[C@H]3[C@H](O)[C@@H](O)[C@H](N)C[C@@H]3N)OC2[C@@H]1O` (stereo partly drawn) [Apramycin] (Biolog plate: PM24), the growth activity index is 4.33.

Regarding `NO` [Hydroxylamine] (Biolog plate: PM23), the growth activity index was 0 (active).

For `CO/N=C(\C(=O)N[C@@H]1C(=O)N2C(C(=O)O)=C(CSc3nc(=O)c(O)nn3C)CS[C@H]12)c1csc(N)n1` [Ceftriaxone] (Biolog plate: PM22), the growth activity index was 0 (active).

Take `NC[C@H]1O[C@H](O[C@H]2[C@H](O)[C@@H](O[C@H]3O[C@H](CO)[C@@H](O)[C@H](N)[C@H]3O)[C@H](N)C[C@@H]2N)[C@H](O)[C@@H](O)[C@@H]1O` [Kanamycin] (Biolog plate: PM25): the growth activity index is 4.33.

With `OCC1OC(O)CC(O)C1O` [2-Deoxy-D-glucose] (Biolog plate: PM23), the growth activity index was 4.33.

On to `CCCCCCCC(=O)[O-].[Na+]` [Sodium Caprylate] (Biolog plate: PM23), for which the growth activity index was 4.

In the case of `[Cl][Co][Cl]` [Cobalt (II) chloride] (Biolog plate: PM23), the growth activity index is 1.

In the case of `O=S(=O)([O-])[O-].[Cu+2]` [Copper (II) sulfate] (Biolog plate: PM21), the growth activity index was 6.

For `C=C(CC[C@]12O[C@H](C(=O)O)[C@@](O)(C(=O)O)[C@](C(=O)O)(O1)[C@H](OC(=O)/C=C/[C@@H](C)C[C@@H](C)CC)[C@H]2O)[C@@H](OC(C)=O)[C@H](C)Cc1ccccc1` [Zaragozic acid A] (Biolog plate: PM24), the growth activity index is 0 (active).

Turning to `c1ccc(-c2nn(-c3ccccc3)[n+](-c3cccc4ccccc34)n2)cc1` [Tetrazolium violet] (Biolog plate: PM25), the growth activity index is 2.

Regarding `[Cl-].[Li+]` [Lithium chloride] (Biolog plate: PM22), the growth activity index is 0 (active).

As to `Nc1c2ccccc2nc2ccccc12` [9-Aminoacridine] (Biolog plate: PM24), the growth activity index was 9.

In the case of `O=S(O)(O)=S` [Sodium Thiosulfate] (Biolog plate: PM23), the growth activity index was 0 (active).

As for `[Cl][Cu][Cl]` [Cupric chloride] (Biolog plate: PM23), the growth activity index is 6.

With `CSc1ccc2c(c1)N(CCC1CCCCN1C)c1ccccc1S2` (stereo not drawn) [Thioridazine] (Biolog plate: PM24), the growth activity index is 1.33.

Consider `O.O.O.O.O.O.[Cl-].[Cl-].[Mg+2]` [Magnesium chloride] (Biolog plate: PM21), for which the growth activity index was 2.25.

As to `NC(N)=S` [Thiourea] (Biolog plate: PM21), the growth activity index is 0 (active).

For `CN1CCN(CCCN2c3ccccc3Sc3ccc(C(F)(F)F)cc32)CC1` [Trifluoperazine] (Biolog plate: PM21), the growth activity index is 6.25.

Turning to `Nc1[nH]c(=O)ncc1F` [5-Fluorocytosine] (Biolog plate: PM25), the growth activity index is 4.
